Experiment [1] addresses Luciferin 4-monooxygenase (Photinus pyralis) (UniProt P08659). Kind of experiment: qHTS assay to identify small molecule inhibitors of firefly luciferase (AID 1224835). Further: nearly all actives have a fitted effect of over 25% in size. Further: potency means the concentration at half of the fitted maximal effect. A digest of the protocol: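 Biochemical qHTS: compounds run as interplate titrations against purified firefly enzyme, with D-luciferin and ATP each at its KM concentration. Light output recorded by CCD imaging.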
(In general: qHTS replaces the single test concentration by a dilution series.)

Experiment [2] in a line: qHTS assay to identify small molecule agonists of the constitutive androstane receptor (CAR) signaling pathway - cell viability counter screen (AID 1224836). Further: nearly all actives have a fitted effect of over 45% in size. A digest of the protocol:
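Fluorescence from CellTiter-Fluor indicates live cells after 23 h exposure. The human hepatoma line expresses hCAR and a CYP2B6-2.2kb reporter. Incubation medium contains 0.75 uM PK11195 (final).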

The nature of experiment [3]: qHTS assay to identify small molecule antagonists of the constitutive androstane receptor (CAR) signaling pathway - cell viability counter screen (AID 1224837). Further: nearly all actives have a fitted effect of over 45% in size. A digest of the protocol:
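Cells are seeded, rested 4 hr at 37 C/5% CO2, dosed with compound (15-point series) and 50 nM CITCO, incubated a further 23 hr, and then CellTiter-Fluor reagent is added before fluorescence is read. The line is HepG2 with stable hCAR and CYP2B6-2.2kb.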

Experiment [4] deals with Nuclear receptor subfamily 1 group I member 3 (Homo sapiens) (UniProt Q14994). Put plainly: qHTS assay to identify small molecule antagonists of the constitutive androstane receptor (CAR) signaling pathway (AID 1224838).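 Further: HepG2 cells stably expressing hCAR with CYP2B6 luciferase reporter stimulated by CITCO; nearly all actives have a fitted effect of over 40% in size.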 The method in brief:
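Luminescence from a CYP2B6-2.2kb promoter reporter in hCAR-expressing HepG2 cells reflects CAR signaling. Cells received compounds at 15 concentrations and 50 nM CITCO (final), then incubated 24 h at 37 C/5% CO2.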

A short description of experiment [5]: qHTS assay to identify small molecule antagonists of the estrogen related receptor signaling pathway with the pleiotropic PPARgamma coactivator (PGC) from Tox21 10K library - cell viability counter screen (AID 1224840; active means well fitted cell-killing curve with a large enough effect in the repeat runs, not every such curve was filed as active; further: nearly all actives have a fitted effect of over 40% in size). A digest of the protocol:
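Cell viability is measured by CellTiter-Fluor fluorescence in PGC/ERR cells that receive compounds after a 6-hour attachment period and are then incubated 17.5 hours at 37 C.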

Experiment [6] has as its target Thyrotropin receptor (Homo sapiens) (UniProt P16473). Kind of experiment: qHTS assay to identify small molecule agonists of the thyroid stimulating hormone receptor (TSHR) signaling pathway (AID 1224843; calls by dose curve; further: nearly all actives have a fitted effect of over 45% in size). A digest of the protocol:
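Agonist-mode screen: TSHR HEK293 cells received test chemicals for half an hour at room temperature, then HTRF cAMP detection reagents for one hour prior to fluorescence measurement. Each chemical ran as a 15-concentration series, triplicated.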

Experiment [7] in a line: qHTS assay to identify small molecule agonists of H2AX - cell viability counter screen (AID 1224847; calls by dose curve; further: nearly all actives have a fitted effect of over 30% in size; further: potency means the concentration at half of the fitted maximal effect). A digest of the protocol: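 Viability of CHO-K1 (wild type) cells after 3 hr compound exposure was measured by CellTiter-Glo luminescence.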
Experiment [8] can be described thus: qHTS RealTime-Glo MT Cell Viability Assay in HepG2 cells - 24 hour (AID 1224867). Further: nearly all actives have a fitted effect of over 50% in size. The method in brief: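 HepG2 cells were seeded at 600 cells/well together with NanoLuc luciferase and a cell-permeant prosubstrate, preincubated 5 h at 37 C/5% CO2, then pin-dosed with compounds in DMSO. Nonlytic luminescence from viable cells was read at each time point.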
A short description of experiment [9]: qHTS RealTime-Glo MT Cell Viability Assay in HEK293 cells - 32 hour (AID 1224868). Further: nearly all actives have a fitted effect of over 50% in size. Further: potency means the concentration at half of the fitted maximal effect. A digest of the protocol: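 HEK293 cells were seeded at 600 cells/well together with NanoLuc luciferase and cell-permeant prosubstrate, preincubated 5 h at 37 C/5% CO2, then given compound in DMSO by pintool. Luminescence from viable-cell prosubstrate reduction was read repeatedly over 40 h.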

A short description of experiment [10]: A CellTox Green Cytotoxicity Assay to monitor cytotoxicity in HEK293 cells - 0 hour (AID 1224869). Further: nearly all actives have a fitted effect of over 50% in size. A digest of the protocol:
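Dead-cell fluorescence measured kinetically: asymmetric cyanine dye, HEK293, 600 cells/well, 5 h settle, 23 nL cpd/DMSO, 37 C, reads 0–40 h every 8 h.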

The nature of experiment [11]: qHTS RealTime-Glo MT Cell Viability Assay in HepG2 cells - 40 hour (AID 1224870). Further: nearly all actives have a fitted effect of over 50% in size. A digest of the protocol:
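HepG2 cells (600/well) mixed with RealTime-Glo MT reagent, settled 5 h at 37 C/5% CO2 before compound addition. Nonlytic NanoLuc luminescence from viable-cell prosubstrate reduction read repeatedly during 40 h treatment at 37 C.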

Experiment [12] deals with Nuclear receptor subfamily 1 group I member 3 (Homo sapiens) (UniProt Q14994). Kind of experiment: qHTS assay to identify small molecule agonists of the constitutive androstane receptor (CAR) signaling pathway (AID 1224839). Further: nearly all actives have a fitted effect of over 15% in size. Further: potency means the concentration at half of the fitted maximal effect.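 On activation: HepG2 cells stably carrying human CAR and a CYP2B6 luciferase reporter.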 The method in brief:
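Stable hCAR/CYP2B6-2.2kb HepG2 line in DMEM with 10% FBS; compounds (15 concentrations) and 0.75 uM PK11195 final, 24 h at 37 C/5% CO2, then ONE-Glo luminescence after 30 min.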

A short description of experiment [13]: qHTS assay to identify small molecule antagonists of the estrogen related receptor signaling pathway with the pleiotropic PPARgamma coactivator (PGC) from Tox21 10K library (AID 1224841; call rule not given here). A digest of the protocol: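 Cells stably carrying the PGC/ERR reporter, seeded at 2,000 per well, received pin-transferred compounds 6 h post-plating. Exposure lasted 18 h at 37 C. Signal: One-Glo luminescence.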

Experiment [14] can be described thus: qHTS assay to identify small molecule agonists of the estrogen related receptor signaling pathway with the pleiotropic PPARgamma coactivator (PGC) from Tox21 10K library (AID 1224842). Further: nearly all actives have a fitted effect of over 15% in size. A digest of the protocol:
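PGC/ERR reporter cell line, 2,000 cells per well, incubated 6 h at 37 C before 23 nL compound in DMSO was added. After 18 h at 37 C, One-Glo luminescence read following 30 min at room temperature.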

Experiment [15] in a line: qHTS assay to identify small molecule agonists of H2AX (AID 1224845; active means well fitted activation curve with a large enough effect in the signal ratio in the repeat runs, not every such curve was filed as active; the % refers to the signal ratio). The method in brief: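 Wild-type CHO-K1 cells, plated overnight, exposed 3hr at 37C to 15 concentrations (0.76% DMSO final). Lysed, then HTRF anti-pH2AX (S139) cryptate and anti-H2AX-d2 antibodies, 24 hr room temperature; 665/620 nm emission read.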
Experiment [16] can be described thus: qHTS assay to identify small molecule agonists of the hypoxia (HIF-1) signaling pathway (AID 1224846; active means well fitted activation curve with a large enough effect in the signal ratio in the repeat runs, not every such curve was filed as active; the % refers to the signal ratio). The method in brief:
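Agonist mode reporter screen. ME-180 cells stably expressing bla under HRE control received test compounds in DMSO for 17 hrs (37C, 5% CO2), and beta-lactamase activity was then detected with the CCF4-AM FRET substrate.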

The nature of experiment [17]: qHTS assay to identify small molecule antagonists of the estrogen related receptor (ERR) signaling pathway from Tox21 library (AID 1224848). Further: nearly all actives have a fitted effect of over 50% in size. The method in brief:
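Quantitative high-throughput format: ERR reporter cells (2,000/well) pre-incubated 6 h, treated 18 h at 37 C with compounds in DMSO alongside positive and negative controls, then read by ONE-Glo luminescence.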

Experiment [18] can be described thus: qHTS assay to identify small molecule agonists of the estrogen related receptor (ERR) signaling pathway from Tox21 library (AID 1224849; calls by dose curve; further: nearly all actives have a fitted effect of over 15% in size). To be noted: ERR reporter cell line, ONE-Glo luciferase, 18 h. A digest of the protocol:
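Quantitative HTS in agonist format: NTP ERR cell line, compounds transferred in DMSO after 6 h plating, 18 h incubation at 37 C, ONE-Glo luminescence endpoint.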

A short description of experiment [19]: qHTS assay to identify small molecule agonists of the hypoxia (HIF-1) signaling pathway - cell viability counter screen (AID 1224844; calls by dose curve; further: nearly all actives have a fitted effect of over 50% in size). A digest of the protocol:
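Viability counter screen: HRE-bla ME-180 cells plated 5 hrs before compound addition, treated 17 hrs at 37C and 5% CO2, then CellTiter-Glo added after the FRET reporter read; luminescence after 30 min.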

A number with no mark means an inactive call. Records with an inconclusive call do not appear. Calls of active or inactive are those of the source. Unless noted, the call rests on the fitted dose curve; in most records, active means well fitted curve in the direction sought with a large enough effect in the repeat runs; inconclusive means weak or mixed curves; inactive means no such curve, though single readings can be large; an effect the other way counts as inactive or inconclusive.

The record followed here is PubChem BioAssay (Tox21).
On the % scale 0 is the no-effect control and ±100 the full control effect.

Sequence of Thyrotropin receptor (Homo sapiens) (P16473 whole entry, looked up): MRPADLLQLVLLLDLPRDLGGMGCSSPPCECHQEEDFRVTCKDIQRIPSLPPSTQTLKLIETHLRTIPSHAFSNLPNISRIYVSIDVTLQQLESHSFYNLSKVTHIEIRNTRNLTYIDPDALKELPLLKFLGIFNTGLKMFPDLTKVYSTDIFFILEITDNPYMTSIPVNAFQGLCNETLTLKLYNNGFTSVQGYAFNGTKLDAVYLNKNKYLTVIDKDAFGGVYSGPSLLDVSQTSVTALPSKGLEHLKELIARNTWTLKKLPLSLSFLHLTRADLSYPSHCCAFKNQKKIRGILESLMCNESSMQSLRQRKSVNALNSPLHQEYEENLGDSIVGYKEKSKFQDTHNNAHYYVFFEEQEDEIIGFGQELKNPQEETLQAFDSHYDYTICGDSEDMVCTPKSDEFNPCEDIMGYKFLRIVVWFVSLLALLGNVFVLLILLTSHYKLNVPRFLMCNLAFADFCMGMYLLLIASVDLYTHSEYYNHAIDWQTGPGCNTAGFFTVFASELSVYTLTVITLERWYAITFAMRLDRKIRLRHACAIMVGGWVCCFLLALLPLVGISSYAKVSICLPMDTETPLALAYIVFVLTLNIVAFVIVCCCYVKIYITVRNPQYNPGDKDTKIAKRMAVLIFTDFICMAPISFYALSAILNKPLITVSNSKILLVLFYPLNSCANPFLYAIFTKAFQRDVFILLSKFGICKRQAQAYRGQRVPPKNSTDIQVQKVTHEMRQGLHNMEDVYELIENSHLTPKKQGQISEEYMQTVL
Sequence of Nuclear receptor subfamily 1 group I member 3 (Homo sapiens) (Q14994 whole entry, looked up): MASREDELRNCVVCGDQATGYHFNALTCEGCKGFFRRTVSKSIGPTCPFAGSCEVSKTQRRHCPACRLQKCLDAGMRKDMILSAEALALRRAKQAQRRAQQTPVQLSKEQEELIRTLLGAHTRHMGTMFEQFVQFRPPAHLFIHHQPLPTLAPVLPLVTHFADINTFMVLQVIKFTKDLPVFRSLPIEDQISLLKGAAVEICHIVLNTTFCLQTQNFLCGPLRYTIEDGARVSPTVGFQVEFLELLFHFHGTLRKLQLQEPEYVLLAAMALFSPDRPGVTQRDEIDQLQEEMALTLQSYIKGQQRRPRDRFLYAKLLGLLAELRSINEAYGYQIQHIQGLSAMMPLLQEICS
Sequence of Luciferin 4-monooxygenase (Photinus pyralis) (P08659 whole entry, looked up): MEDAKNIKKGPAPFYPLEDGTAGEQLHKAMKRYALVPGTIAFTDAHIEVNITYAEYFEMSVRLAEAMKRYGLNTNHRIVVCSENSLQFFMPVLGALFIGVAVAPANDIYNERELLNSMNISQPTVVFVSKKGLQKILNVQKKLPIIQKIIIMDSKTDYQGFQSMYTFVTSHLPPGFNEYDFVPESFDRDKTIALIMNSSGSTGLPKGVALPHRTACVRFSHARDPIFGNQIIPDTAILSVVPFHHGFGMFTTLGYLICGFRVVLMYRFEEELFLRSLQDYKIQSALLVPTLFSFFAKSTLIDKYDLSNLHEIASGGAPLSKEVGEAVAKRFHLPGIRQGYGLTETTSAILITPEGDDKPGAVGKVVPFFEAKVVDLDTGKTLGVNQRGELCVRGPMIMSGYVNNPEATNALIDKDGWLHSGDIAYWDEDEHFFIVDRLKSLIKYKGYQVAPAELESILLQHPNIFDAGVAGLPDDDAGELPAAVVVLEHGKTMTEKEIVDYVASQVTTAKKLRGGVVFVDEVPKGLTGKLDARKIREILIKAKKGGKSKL

On to `CC(C)(C)c1csc(-c2cc3cc(OCc4ccccc4CC(=O)O)ccc3o2)n1`, for which the values for the Potency in experiment [1], in experiment [7] and in experiment [9] were 5.03 µM (active), 113 µM (active) and 38.9 µM (active), respectively. For the same compound, the Potency entry in experiment [2], in experiment [3], in experiment [4], in experiment [5], in experiment [6] and in experiment [8] was “inactive” throughout. Also, the Potency result in [10] and in experiment [11] was “inactive” throughout.
Take `COc1cc(C)ccc1O`: the Potency result in experiment [1], in experiment [2], in experiment [3], in experiment [4], in [12] and in experiment [5] was “inactive” each time. Moreover, the Potency result in experiment [13], in experiment [14], in experiment [6], in [15], in experiment [16] and in experiment [7] was “inactive” each time. Moreover, the Potency result in experiment [17], in experiment [8], in experiment [9] and in [11] was “inactive” throughout. In experiment [18] (at 92.4 µM (top of the series)), the activity change, positive = activation was 5.96%.
Turning to `CCCCCCCCCCCCOC(=O)c1ccc(O)cc1`, the Potency result in [1], in [2], in [3], in experiment [4], in experiment [12] and in experiment [5] was “inactive” in each case. For the same compound, the Potency entry in experiment [19], in experiment [16], in [8], in experiment [10] and in experiment [11] was “inactive” throughout.
As to `C1CCC(SSC2CCCCC2)CC1`, the Potency entry in [1], in [2], in experiment [3], in experiment [4], in [5] and in experiment [13] was “inactive” each time. For the same compound, the Potency entry in experiment [14], in experiment [6], in experiment [19], in experiment [15], in experiment [16] and in [7] was “inactive” each time. The Potency result in experiment [17], in experiment [8], in experiment [9], in experiment [10] and in experiment [11] was “inactive” in each case. Moreover, the activity change, positive = activation in experiment [18] (at 92.4 µM (top of the series)) was 5.57%.
Regarding `CCC(CC)(CC(=O)Nc1cccc(/C=C/c2nc(C3CCC3)cs2)c1)C(=O)O`, the Potency was 2.75 µM (active) in experiment [1] and 23.7 µM (active) in experiment [12]. The Potency entry in experiment [2], in experiment [3], in experiment [4], in [5], in experiment [19] and in [15] was “inactive” throughout. Moreover, the Potency result in [16], in [7], in [8], in experiment [9], in [10] and in experiment [11] was “inactive” each time.
As to `CCCCCCCC/C=C\CCCCCCCCN`, the Potency result in experiment [1], in experiment [2], in experiment [3], in [4], in [12] and in experiment [5] was “inactive” each time. For the same compound, the Potency entry in experiment [13], in experiment [14], in experiment [6], in experiment [15], in experiment [16] and in experiment [7] was “inactive” in each case. Besides, the Potency entry in experiment [17] and in experiment [10] was “inactive” throughout. The activity change, positive = activation in experiment [18] (at 42.5 µM (top of the series)) is -2.95%. Further, the Potency in experiment [9] was 23.9 µM (active).
In the case of `COC(C)=O`, the Potency entry in [1], in experiment [2], in experiment [3], in experiment [4], in experiment [12] and in experiment [5] was “inactive” throughout. For the same compound, the Potency result in experiment [19], in experiment [15], in [16], in [8], in [9] and in experiment [10] was “inactive” throughout. In addition, in experiment [11], the Potency entry was “inactive”.
